Reference: PubChem BioAssay (NCATS)
The source made the active and inactive calls. Calls come from the whole dose curve.

Experiment: qHTS drug screen for cell cycle checkpoint inhibitors in PARPi-resistant BRCA-mutant ovarian cancer cell lines. (AID 1963452)
Conditions: PEO1/OlaR viability, CellTiter-Glo luminescence, 96 h; stronger effect = lower value
Method in brief: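 PEO1, PEO4 and PEO1/OlaR ovarian cancer cells, 600 per well, exposed 96 h at 37C to a dilution series. Viability read by CellTiter-Glo luminescence, normalized to DMSO and empty wells; activity summarized as Z-AUC.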

| SMILES | Z-AUC |
| --- | --- |
| Oc1ccc([C@@H]2Oc3ccc(O)cc3[C@@H]3CCC[C@@H]32)cc1 | 0.648 (inactive) |
| C[C@H]1[C@@H](OC(=O)CCC(=O)O)O[C@@H]2O[C@@]3(C)CC[C@@H]4[C@H](C)CC[C@@H]1[C@@]24OO3 | -0.162 (inactive) |
| Cc1ccc(-n2[nH]c(C)c(N=Nc3cccc(-c4cccc(C(=O)O)c4)c3O)c2=O)cc1C | -0.217 (inactive) |
| CN(C)c1ccc2cc(C(=O)N[C@@H](CCCN=C(N)CCl)C(=O)NCc3ccccc3)ccc2c1 | 1.15 (inactive) |
| Oc1cc2c(cc1O)C1c3ccc(O)c(O)c3OCC1(O)C2 (stereo not drawn) | 1.52 (inactive) |
| CC(C)[C@H](CO)Nc1nc(Nc2cccc(Cl)c2)c2ncn(C(C)C)c2n1 | 0.56 (inactive) |
| CCOC(=O)C=C[C@H](C[C@@H]1CCNC1=O)NC(=O)[C@@H](CC(=O)[C@@H](NC(=O)c1cc(C)on1)C(C)C)Cc1ccc(F)cc1 | -0.315 (inactive) |
| CC(C)n1cnc2c(NCCc3ccc(O)cc3)nc(-c3csc4ccccc34)nc21 | 0.419 (inactive) |
| CC(=O)SCC(Cc1ccccc1)C(=O)NCC(=O)OCc1ccccc1 (stereo not drawn) | 0.0229 (inactive) |
| CCCCOc1ccc(C(=O)Nc2ccc(F)cc2F)cc1 | -0.387 (inactive) |
| C#Cc1cccc(Nc2ncnc3cc(OCCOC)c(OCCO)cc23)c1 | 0.364 (inactive) |
| Nc1nc(N)c2nc(-c3cccc(O)c3)c(-c3cccc(O)c3)nc2n1 | 0.00904 (inactive) |
| CN(C)c1ccc(C(=O)NCCCCCCC(=O)NO)cc1 | -1.48 (inactive) |
| O=C(NC1CC1)c1cccc(-c2ccc3c(NC(=O)C4CC4)n[nH]c3c2)c1 | -1.31 (inactive) |
| CCc1nc(-c2cccc(C)c2)c(-c2ccnc(NC(=O)c3ccccc3)c2)s1 | -0.209 (inactive) |
| COc1cc2c(cc1OC)[C@@H]1C(=O)c3ccc4c(c3O[C@@H]1CO2)C=CC(C)(C)O4 | -0.868 (inactive) |
| O=C(O)CCCCCC(=O)NN=C1CCCC1 | 1.41 (inactive) |

| SMILES | Z-AUC |
| --- | --- |
| COc1ccc(S(=O)(=O)Nc2cc(-c3c(O)ccc4ccccc34)c(O)c3ccccc23)cc1 | 0.502 (inactive) |
| NC1=N[C@H]2[C@H](CS[C@H]2CCCCC(=O)O)N1 | -0.195 (inactive) |
| C=CC(=O)N1CCc2ccc(-n3c(=O)ccc4cnc5ccc(-c6cnn(C)c6)cc5c43)cc21 | -0.366 (inactive) |
| CN(C)CC(=O)N1CCC(c2ccc(NC(=O)c3ncc(C#N)[nH]3)c(C3=CCCCC3)c2)CC1 | -1.11 (inactive) |
| O=C(CCCCCCC(=O)Nc1cccnc1)NO | 0.519 (inactive) |
| Cc1cnc(NC(=O)Nc2cc(Br)c(C)cc2OC[C@@H]2CNCCO2)cn1 | -0.43 (inactive) |
| c1ccc2c(Oc3nc(Nc4ccc(N5CCOCC5)cc4)c4ncn(C5CCCCC5)c4n3)cccc2c1 | 1.71 (inactive) |
| C[C@H](NC(=O)Cc1cc(F)cc(F)c1)C(=O)N[C@H](C(=O)OC(C)(C)C)c1ccccc1 | -0.609 (inactive) |
| COc1ccc(C[C@@H](C)[C@@H](C)Cc2ccc(OC)c(OC)c2)cc1OC | 0.193 (inactive) |
| C=C(C)[C@@H]1CC[C@]2(C(=O)O)CC[C@]3(C)[C@H](CC[C@@H]4[C@@]5(C)CC[C@H](O)C(C)(C)[C@@H]5CC[C@]43C)[C@@H]12 | 1.23 (inactive) |
| CC(C)c1cc(C(C)C)c(CC(=O)NS(=O)(=O)Oc2c(C(C)C)cccc2C(C)C)c(C(C)C)c1 | 0.134 (inactive) |
| N#Cc1cc(NC(=O)Nc2nnc(-c3ccncc3)s2)ccc1-c1cn[nH]c1 | -0.0161 (inactive) |
| C[C@@H](NCc1cc2ccccc2[nH]1)c1cccc2ccccc12 | 0.66 (inactive) |
| FC(F)c1nc2ccccc2n1-c1nc(N2CCOCC2)nc(N2CCOCC2)n1 | -1.24 (inactive) |
| NC(=O)Nc1sc(-c2ccc(F)cc2)cc1C(N)=O | -1.29 (inactive) |
| Oc1ccc(-c2ccc(-c3cc(Nc4cccc(CNC5CC5)c4)n[nH]3)cc2)c(O)c1 | -0.35 (inactive) |
| NC(=NCCCCCCN=C(N)N=C(N)Nc1ccc(Cl)cc1)N=C(N)Nc1ccc(Cl)cc1 | 0.994 (inactive) |

Same assay, conditions: PEO1/OlaR viability, CellTiter-Glo luminescence, 96 h; measured here: PEO1 parental Z-AUC; stronger effect = lower value

| SMILES | Z-AUC |
| --- | --- |
| Oc1ccc([C@@H]2Oc3ccc(O)cc3[C@@H]3CCC[C@@H]32)cc1 | -0.25 |
| C[C@H]1[C@@H](OC(=O)CCC(=O)O)O[C@@H]2O[C@@]3(C)CC[C@@H]4[C@H](C)CC[C@@H]1[C@@]24OO3 | -0.815 |
| Cc1ccc(-n2[nH]c(C)c(N=Nc3cccc(-c4cccc(C(=O)O)c4)c3O)c2=O)cc1C | -0.314 |
| CN(C)c1ccc2cc(C(=O)N[C@@H](CCCN=C(N)CCl)C(=O)NCc3ccccc3)ccc2c1 | 0.744 |
| Oc1cc2c(cc1O)C1c3ccc(O)c(O)c3OCC1(O)C2 (stereo not drawn) | 1.33 |
| CC(C)[C@H](CO)Nc1nc(Nc2cccc(Cl)c2)c2ncn(C(C)C)c2n1 | 0.0457 |
| CCOC(=O)C=C[C@H](C[C@@H]1CCNC1=O)NC(=O)[C@@H](CC(=O)[C@@H](NC(=O)c1cc(C)on1)C(C)C)Cc1ccc(F)cc1 | -0.169 |
| CC(C)n1cnc2c(NCCc3ccc(O)cc3)nc(-c3csc4ccccc34)nc21 | 0.415 |
| CC(=O)SCC(Cc1ccccc1)C(=O)NCC(=O)OCc1ccccc1 (stereo not drawn) | 1.28 |
| CCCCOc1ccc(C(=O)Nc2ccc(F)cc2F)cc1 | -0.847 |
| C#Cc1cccc(Nc2ncnc3cc(OCCOC)c(OCCO)cc23)c1 | 0.383 |
| Nc1nc(N)c2nc(-c3cccc(O)c3)c(-c3cccc(O)c3)nc2n1 | 1.16 |
| CN(C)c1ccc(C(=O)NCCCCCCC(=O)NO)cc1 | -0.12 |
| O=C(NC1CC1)c1cccc(-c2ccc3c(NC(=O)C4CC4)n[nH]c3c2)c1 | -0.612 |
| CCc1nc(-c2cccc(C)c2)c(-c2ccnc(NC(=O)c3ccccc3)c2)s1 | 0.57 |
| COc1cc2c(cc1OC)[C@@H]1C(=O)c3ccc4c(c3O[C@@H]1CO2)C=CC(C)(C)O4 | -1.79 |
| O=C(O)CCCCCC(=O)NN=C1CCCC1 | 1.02 |

| SMILES | Z-AUC |
| --- | --- |
| COc1ccc(S(=O)(=O)Nc2cc(-c3c(O)ccc4ccccc34)c(O)c3ccccc23)cc1 | 0.417 |
| NC1=N[C@H]2[C@H](CS[C@H]2CCCCC(=O)O)N1 | 0.0828 |
| C=CC(=O)N1CCc2ccc(-n3c(=O)ccc4cnc5ccc(-c6cnn(C)c6)cc5c43)cc21 | -0.285 |
| CN(C)CC(=O)N1CCC(c2ccc(NC(=O)c3ncc(C#N)[nH]3)c(C3=CCCCC3)c2)CC1 | -0.797 |
| O=C(CCCCCCC(=O)Nc1cccnc1)NO | 0.211 |
| Cc1cnc(NC(=O)Nc2cc(Br)c(C)cc2OC[C@@H]2CNCCO2)cn1 | -0.193 |
| c1ccc2c(Oc3nc(Nc4ccc(N5CCOCC5)cc4)c4ncn(C5CCCCC5)c4n3)cccc2c1 | 1.4 |
| C[C@H](NC(=O)Cc1cc(F)cc(F)c1)C(=O)N[C@H](C(=O)OC(C)(C)C)c1ccccc1 | -0.43 |
| COc1ccc(C[C@@H](C)[C@@H](C)Cc2ccc(OC)c(OC)c2)cc1OC | -0.135 |
| C=C(C)[C@@H]1CC[C@]2(C(=O)O)CC[C@]3(C)[C@H](CC[C@@H]4[C@@]5(C)CC[C@H](O)C(C)(C)[C@@H]5CC[C@]43C)[C@@H]12 | 0.622 |
| CC(C)c1cc(C(C)C)c(CC(=O)NS(=O)(=O)Oc2c(C(C)C)cccc2C(C)C)c(C(C)C)c1 | 0.546 |
| N#Cc1cc(NC(=O)Nc2nnc(-c3ccncc3)s2)ccc1-c1cn[nH]c1 | 0.0346 |
| C[C@@H](NCc1cc2ccccc2[nH]1)c1cccc2ccccc12 | 0.376 |
| FC(F)c1nc2ccccc2n1-c1nc(N2CCOCC2)nc(N2CCOCC2)n1 | -1.07 |
| NC(=O)Nc1sc(-c2ccc(F)cc2)cc1C(N)=O | -1.13 |
| Oc1ccc(-c2ccc(-c3cc(Nc4cccc(CNC5CC5)c4)n[nH]3)cc2)c(O)c1 | 0.119 |
| NC(=NCCCCCCN=C(N)N=C(N)Nc1ccc(Cl)cc1)N=C(N)Nc1ccc(Cl)cc1 | 0.0732 |
